In ChEMBL document CHEMBL2218924, “A broad activity screen in support of a chemogenomic map for kinase signalling research and drug discovery” (Biochem J, 2013):

These compounds were tested against MAP kinase-activated protein kinase 3 (Homo sapiens) (UniProt Q16644). Conditions: at 1 µM.
Sequence of MAP kinase-activated protein kinase 3 (Homo sapiens) (Q16644 whole entry, looked up): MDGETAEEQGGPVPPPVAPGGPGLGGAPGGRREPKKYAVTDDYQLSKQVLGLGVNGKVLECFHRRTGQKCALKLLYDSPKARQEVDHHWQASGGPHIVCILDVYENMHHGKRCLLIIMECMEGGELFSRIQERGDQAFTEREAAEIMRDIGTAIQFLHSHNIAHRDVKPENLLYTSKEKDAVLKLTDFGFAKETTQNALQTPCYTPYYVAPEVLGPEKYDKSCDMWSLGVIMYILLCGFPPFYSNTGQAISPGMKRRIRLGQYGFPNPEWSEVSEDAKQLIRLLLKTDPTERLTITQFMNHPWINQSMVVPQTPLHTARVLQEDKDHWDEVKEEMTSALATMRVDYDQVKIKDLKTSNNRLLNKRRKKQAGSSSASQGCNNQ

| SMILES | residual activity |
| --- | --- |
| COc1cc2ncnc(N3CCN(C(=O)Nc4ccc(Oc5ccccc5)cc4)CC3)c2cc1OC | 100% |
| Nc1ccc2ncnc(NCCc3ccc(Oc4ccccc4)cc3)c2c1 | 117% |
| CO[C@H]1C[C@@H]2CC[C@@H](C)[C@@](O)(O2)C(=O)C(=O)N2CCCC[C@H]2C(=O)O[C@H]([C@H](C)C[C@@H]2CC[C@@H](O)[C@H](OC)C2)CC(=O)[C@H](C)/C=C(\C)[C@@H](O)[C@@H](OC)C(=O)[C@H](C)C[C@H](C)/C=C/C=C/C=C/1C | 103% |
| O=C(Nc1cccc(Nc2cc(Nc3cccc(C(F)(F)F)c3)ncn2)c1)C1CC1 | 90% |
| C[C@@H](N)[C@H]1CC[C@H](C(=O)Nc2ccncc2)CC1 | 90% |
| CC(C)c1nn(-c2c(Cl)cccc2Cl)c2nc(Cc3ccc(OCCO)cc3)[nH]c(=O)c12 | 101% |
| O=C1NC(=O)/C(=C/c2ccc3c(c2)OC(F)(F)O3)S1 | 95% |
| COc1ccc2c(c1)c(C1=C(c3c[nH]c4ccccc34)C(=O)NC1=O)cn2CCCN(C)C | 103% |
| O=C1NC(=O)c2c1c1c3ccccc3[nH]c1c1[nH]c3cc(Br)ccc3c21 | 87% |
| Cc1cc(C)c(/C=C2\C(=O)Nc3ccccc32)[nH]1 | 140% |
| COc1cc2ncnc(Nc3ccc(Oc4ccccc4)cc3)c2cc1OC | 118% |
| O=C1Cc2c([nH]c3ccc([N+](=O)[O-])cc23)-c2ccccc2N1 | 75% |
| Nc1n[nH]c2nnc(-c3c(-c4ccccc4)nn4ccccc34)cc12 | 99% |
| Cn1cnc2cc3c(Nc4cccc(Br)c4)ncnc3cc21 | 107% |
| O=C1C(Cl)=C(N2C(=O)CCC2=O)C(=O)c2ccccc21 | 101% |
| Oc1c2ccccc2c2c3c(cccc13)N=N2 | 100% |
| Nc1nc(Nc2ccc(S(N)(=O)=O)cc2)nn1C(=S)Nc1c(F)cccc1F | 97% |
| O=C1NC(=O)c2c1c1c3ccccc3[nH]c1n1cncc21 | 86% |

| SMILES | residual activity |
| --- | --- |
| O=C(CCCc1ccc(-c2ccccc2F)cc1)Nc1ccc(O)cc1 | 100% |
| Cn1cc(/C=C2\C(=O)Nc3ccc(S(N)(=O)=O)cc32)c2ccccc21 | 117% |
| Nc1cccc(-c2cc3c(Oc4cccc(O)c4)ncnc3[nH]2)c1 | 126% |
| NC(=O)Nc1sc(-c2ccc(F)cc2)cc1C(N)=O | 98% |
| O=c1cc(N2CCOCC2)oc2c1ccc1ccccc12 | 127% |
| COc1cc2ncnc(Nc3ccc(O)c(Br)c3)c2cc1OC | 124% |
| O=c1cc(-c2cccc3c2Sc2ccccc2S3)oc(N2CCOCC2)c1 | 115% |
| Oc1n[nH]c2nnc(-c3c(-c4ccccc4)nn4ccccc34)cc12 | 98% |
| Oc1ccc(-c2nc(-c3ccc(F)cc3)c(-c3ccncc3)[nH]2)cc1 | 127% |
| Cc1ccc(NC2=CC(=O)c3sc(C)nc3C2=O)cc1 | 85% |
| O=C1Nc2ccc(Br)cc2/C1=C\c1cc2c([nH]1)CCCC2 | 126% |
| CC(C)n1cnc2/c(=N/c3cccc(Cl)c3)nc(NCCO)[nH]c21 | 116% |
| Cn1nc2c3c(cccc31)C(=O)c1ccccc1-2 | 93% |
| Cc1nc(-c2ccccc2)c(-c2ccncc2)o1 | 103% |
| O=[N+]([O-])c1ccc(-c2nc(-c3ccc(F)cc3)c(-c3ccncc3)[nH]2)cc1 | 105% |
| CCN(CC)CCCCN1c2ccccc2Oc2ccc(Cl)cc21 | 115% |
| O=C1NC(=O)/C(=C\c2ccc3nccnc3c2)S1 | 97% |
| Ic1cccc(CSc2nnc(-c3ccncc3)o2)c1 | 111% |
